Records with an inconclusive call do not appear. Activity calls are given as the source filed them. Unless noted, the call rests on the fitted dose curve.
What was measured:
[1] = Nuclear factor erythroid 2-related factor 2/antioxidant responsive element (Nrf2/ARE) small molecule agonists: qHTS cell viability counter screen in human keratinocytes (AID 1919968; active means well fitted curve in the direction sought with a large enough effect in the repeat runs; an effect the other way counts as inactive or inconclusive; further: nearly all actives have a fitted effect of over 55% in size)
Procedure, shortened: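 Cytotoxicity was multiplexed with the Nrf2/ARE luciferase assay in the same wells. Stably transfected HaCaT keratinocytes were treated with test compounds for 23 h at 37 C. Cell viability was then measured by CellTiter-Fluor fluorescence.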

[2] = Nuclear factor erythroid 2-related factor 2/antioxidant responsive element (Nrf2/ARE) small molecule agonists: luciferase reporter gene qHTS assay in human keratinocytes (AID 1919969); further: nearly all actives have a fitted effect of over 35% in size
[3] = molecular target: Gonadotropin-releasing hormone receptor (Homo sapiens) (UniProt P30968); experiment: Human gonadotropin-releasing hormone receptor (GnRHR) small molecule agonists, calcium flux assay in GnRHR-HEK293 cells (AID 1920063); further: nearly all actives have a fitted effect of over 35% in size
Procedure, shortened: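 Agonist activity was measured as intracellular calcium flux in HEK293 cells engineered to stably express human GnRHR. After dye loading for 1 hour at 37 C, compounds in DMSO were added and fluorescence was followed for 3 minutes.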

[4] = molecular target: KiSS-1 receptor (Homo sapiens) (UniProt Q969F8); experiment: Human kisspeptin (KISS1R) small molecule agonists, calcium flux assay in KISS1R-HEK293 cells (AID 1920064; active means well fitted curve in the direction sought with a large enough effect in the repeat runs; an effect the other way counts as inactive or inconclusive)
Procedure, shortened: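 Agonist activity is monitored as intracellular calcium rise in engineered HEK293 cells carrying human KISS1R. Cells are dye-loaded for 1 h at 37 C before compound addition, and fluorescence is recorded for 3 min.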

[5] = G protein-coupled receptor (GPCR) small molecule agonists, calcium flux assay: HEK293 wild type cell line counter screen (AID 1920065)
Procedure, shortened: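 Seed cells, incubate 18 h (37 C, 5% CO2); add calcium dye, 1 h at 37 C; pin-transfer compounds, ATP control or DMSO; read fluorescence 480/540 nm each second for 3 min.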

[6] = p53 small molecule agonists, cell-based qHTS assay with human liver microsomes (AID 1963577);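 further: p53 response element beta-lactamase reporter cells with liver microsomes plus NADPH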
Procedure, shortened: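 With metabolic activation: human liver microsomes (0.5 mg/mL final) plus NADPH (0.5 mg/mL final) added alongside compounds to p53RE-bla cells; 16 h 37 C exposure; beta-lactamase read by LiveBLAzer fluorescence.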

[7] = p53 small molecule agonists, cell-based qHTS assay with rat liver microsomes (AID 1963578)
Procedure, shortened: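 Metabolic activation by rat liver microsomes and NADPH, each 0.5 mg/mL final, added right after compounds to p53RE-bla reporter cells (4,000/well, plated 5 h earlier). 16 h at 37 C, then LiveBLAzer substrate for 2 h at room temperature in the dark; fluorescence read-out.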

[8] = p53 small molecule agonists, cell-based qHTS assay with human liver microsomes: qHTS cell viability counter screen (AID 1963579); further: nearly all actives have a fitted effect of over 45% in size
Procedure, shortened: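 Metabolic activation used human liver microsomes and NADPH, both 0.5 mg/mL final, over 16 hours at 37 C on p53RE-bla cells (4,000/well). Cytotoxicity measured by CellTiter-Glo luminescence, 30 min at room temperature.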

[9] = p53 small molecule agonists, cell-based qHTS assay with rat liver microsomes: qHTS cell viability counter screen (AID 1963580); further: nearly all actives have a fitted effect of over 45% in size
Procedure, shortened: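 Cytotoxicity counter screen: intracellular ATP read by CellTiter-Glo luminescence in the p53 reporter wells. HCT-116 p53RE-bla cells were treated for 16 h at 37 C alongside rat liver microsomes and NADPH, each 0.5 mg/mL final.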

[10] = p53 small molecule agonists, cell-based qHTS assay: qHTS cell viability counter screen (AID 1963581); further: nearly all actives have a fitted effect of over 45% in size
Procedure, shortened: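 Viability was counter-screened in parallel with the p53 agonist reporter by measuring intracellular ATP luminescence in the same HCT-116 p53RE-bla wells after 16 h compound treatment at 37 C.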

[11] = p53 small molecule agonists, cell-based qHTS assay (AID 1963582; active means well fitted activation curve with a large enough effect in the signal ratio in the repeat runs, not every such curve was filed as active; the % refers to the signal ratio)
Procedure, shortened: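 Cells carrying a p53-responsive bla reporter are treated with test compounds for 16 h at 37 C; beta-lactamase activity is then detected with LiveBLAzer B/G FRET substrate after 2 h at room temperature.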

[12] = molecular target: 5-hydroxytryptamine receptor 2A (Homo sapiens) (UniProt P28223); experiment: 5-hydroxytryptamine receptor 2A (HTR2A) small molecule antagonists, cell-based qHTS assay (AID 1963586); further: nearly all actives have a fitted effect of over 45% in size
Procedure, shortened: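 CHO cells stably expressing human HTR2A were plated for 18 h at 37 C, then loaded with calcium dye for 1 h. Compounds were preincubated 5 min at room temperature before DOI (4 nM solution) was added. Kinetic fluorescence was read for 3 min.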

[13] = molecular target: 5-hydroxytryptamine receptor 2A (Homo sapiens) (UniProt P28223); experiment: 5-hydroxytryptamine receptor 2A (HTR2A) small molecule agonists, cell-based qHTS assay (AID 1963587); further: nearly all actives have a fitted effect of over 30% in size
Procedure, shortened: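 Kinetic calcium-flux fluorescence (2 min, 1 sec intervals) after compound addition in agonist mode. HTR2A-CHO cells were cultured 18 h, then dye-loaded 1 h at 37 C.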

[14] = molecular target: Muscarinic acetylcholine receptor M1 (Homo sapiens) (UniProt P11229); experiment: Cholinergic receptor muscarinic 1 (CHRM1) small molecule antagonists, cell-based qHTS assay (AID 1963588); further: nearly all actives have a fitted effect of over 40% in size
Procedure, shortened: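 Compounds were tested at 15 concentrations in three independent runs. Dye-loaded CHRM1-CHO cells were exposed 5 min at room temperature before stimulation by acetylcholine added at 50nM. Intracellular calcium was read kinetically on FDSS for 3 min.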

[15] = molecular target: Muscarinic acetylcholine receptor M1 (Homo sapiens) (UniProt P11229); experiment: Cholinergic receptor muscarinic 1 (CHRM1) small molecule agonists, cell-based qHTS assay (AID 1963589); further: nearly all actives have a fitted effect of over 35% in size
Procedure, shortened: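 Cells were plated and incubated 18 h at 37 C/5% CO2, loaded with calcium dye for 1 h at 37 C, then treated with compounds in DMSO. Fluorescence was recorded kinetically at 1 sec intervals.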

[16] = cAMP Responsive Elements (CRE) small molecule agonists, cell-based qHTS assay (AID 1963590)
Procedure, shortened: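 Cells carrying a CRE-driven beta-lactamase reporter (HEK 293T) are seeded, incubated overnight (18 h), and treated with test compounds for 3 h at 37 C; reporter activity is then detected with a FRET substrate after 2 h at room temperature.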

[17] = cAMP Responsive Elements (CRE) small molecule antagonists, cell-based qHTS assay (AID 1963591; active means well fitted inhibition curve with a large enough effect in the signal ratio in the repeat runs, not every such curve was filed as active; the % refers to the signal ratio)
Procedure, shortened: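 Cells (CRE-bla HEK 293T, DMEM with 10% dialyzed FBS and 25 mM HEPES) are seeded and incubated 18 h. Compounds are added with NKH477 agonist at 0.25 uM final for 3 h, then FRET substrate for 2 h.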

[18] = molecular target: Beta-2 adrenergic receptor (Homo sapiens) (UniProt P07550); experiment: Adrenergic beta2 receptor (ADRB2) small molecule antagonists, cell-based qHTS assay (AID 1963592); further: series mostly up to about 92 µM; nearly all actives have a fitted effect of over 50% in size
Procedure, shortened: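 Assay format: CHO-ADRB2 cells, 18-20hr seeding at 37C/5% CO2, then compound plus 1nM isoproterenol agonist mix for 0.5hr RT. Homogeneous time-resolved fluorescence cAMP detection after 1hr, expressed as 665/615 nm ratio.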

[19] = molecular target: D(2) dopamine receptor (Homo sapiens) (UniProt P14416); experiment: Dopamine D2 receptor (DRD2) small molecule agonists, cell-based qHTS assay (AID 1963594); further: nearly all actives have a fitted effect of over 35% in size
Procedure, shortened: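 cAMP accumulation in DRD2-HEK293 cells measured by HTRF after 1 h detection; compounds added 10 min before NKH477 (200nM […]) forskolin-analogue stimulation, 30 min at room temperature, with Ro20-1724 present at 0.1 mM final.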

[20] = molecular target: D(2) dopamine receptor (Homo sapiens) (UniProt P14416); experiment: Dopamine D2 receptor (DRD2) small molecule antagonists, cell-based qHTS assay (AID 1963595; active means well fitted inhibition curve with a large enough effect in the signal ratio in the repeat runs, with a control signal flat; the % refers to the signal ratio)
Procedure, shortened: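 Human DRD2 antagonist qHTS measuring cAMP by HTRF. The cells are exposed to compound for 10 min, then to NKH477 (200 nM) and quinpirole (12 nM) for 30 min at RT, with Ro20-1724 (0.1 mM) present throughout.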

Measured: Potency

Sequence of Muscarinic acetylcholine receptor M1 (Homo sapiens) (P11229 whole entry, looked up): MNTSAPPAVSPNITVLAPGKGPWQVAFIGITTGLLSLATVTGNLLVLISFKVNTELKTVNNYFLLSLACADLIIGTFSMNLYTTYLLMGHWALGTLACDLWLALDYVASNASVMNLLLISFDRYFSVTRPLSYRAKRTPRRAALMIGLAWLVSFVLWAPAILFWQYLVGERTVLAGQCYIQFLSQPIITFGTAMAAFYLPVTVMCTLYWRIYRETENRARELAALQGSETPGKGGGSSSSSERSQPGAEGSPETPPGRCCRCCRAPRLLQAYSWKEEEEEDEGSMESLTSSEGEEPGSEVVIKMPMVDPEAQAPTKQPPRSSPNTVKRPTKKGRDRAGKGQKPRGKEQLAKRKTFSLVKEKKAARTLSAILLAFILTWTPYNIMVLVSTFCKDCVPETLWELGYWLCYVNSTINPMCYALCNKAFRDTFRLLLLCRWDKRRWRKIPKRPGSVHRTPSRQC
Sequence of KiSS-1 receptor (Homo sapiens) (Q969F8 whole entry, looked up): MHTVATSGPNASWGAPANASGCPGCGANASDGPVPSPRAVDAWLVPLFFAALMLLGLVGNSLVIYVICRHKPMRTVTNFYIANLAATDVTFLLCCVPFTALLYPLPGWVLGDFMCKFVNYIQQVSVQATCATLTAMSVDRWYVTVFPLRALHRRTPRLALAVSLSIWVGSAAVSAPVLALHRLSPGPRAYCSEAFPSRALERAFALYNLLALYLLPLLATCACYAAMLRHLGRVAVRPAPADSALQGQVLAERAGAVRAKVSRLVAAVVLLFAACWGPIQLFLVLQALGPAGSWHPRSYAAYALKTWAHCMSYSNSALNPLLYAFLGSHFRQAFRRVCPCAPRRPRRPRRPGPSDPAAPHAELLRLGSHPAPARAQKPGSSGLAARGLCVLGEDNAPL
Sequence of Gonadotropin-releasing hormone receptor (Homo sapiens) (P30968 whole entry, looked up): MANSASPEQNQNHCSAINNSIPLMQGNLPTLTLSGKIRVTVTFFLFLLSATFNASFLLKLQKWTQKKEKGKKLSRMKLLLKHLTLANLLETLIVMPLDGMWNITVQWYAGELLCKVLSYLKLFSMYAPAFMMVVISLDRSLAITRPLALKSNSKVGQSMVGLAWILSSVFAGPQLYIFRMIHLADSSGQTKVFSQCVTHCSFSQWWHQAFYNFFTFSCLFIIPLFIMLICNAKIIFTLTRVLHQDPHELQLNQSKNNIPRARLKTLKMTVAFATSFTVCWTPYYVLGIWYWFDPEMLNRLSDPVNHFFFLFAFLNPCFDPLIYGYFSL
Sequence of D(2) dopamine receptor (Homo sapiens) (P14416 whole entry, looked up): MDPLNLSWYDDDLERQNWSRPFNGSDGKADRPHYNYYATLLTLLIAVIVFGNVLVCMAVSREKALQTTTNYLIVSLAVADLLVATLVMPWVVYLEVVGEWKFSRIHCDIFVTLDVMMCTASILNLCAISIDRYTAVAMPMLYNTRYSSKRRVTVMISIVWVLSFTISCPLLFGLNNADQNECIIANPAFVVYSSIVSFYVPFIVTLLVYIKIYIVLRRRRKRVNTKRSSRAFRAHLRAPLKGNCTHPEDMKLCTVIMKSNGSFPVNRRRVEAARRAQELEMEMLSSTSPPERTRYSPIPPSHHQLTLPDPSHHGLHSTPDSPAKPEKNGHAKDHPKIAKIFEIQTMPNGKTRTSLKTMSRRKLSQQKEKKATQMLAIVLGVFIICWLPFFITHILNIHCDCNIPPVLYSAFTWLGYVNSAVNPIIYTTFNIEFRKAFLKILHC
Sequence of Beta-2 adrenergic receptor (Homo sapiens) (P07550 whole entry, looked up): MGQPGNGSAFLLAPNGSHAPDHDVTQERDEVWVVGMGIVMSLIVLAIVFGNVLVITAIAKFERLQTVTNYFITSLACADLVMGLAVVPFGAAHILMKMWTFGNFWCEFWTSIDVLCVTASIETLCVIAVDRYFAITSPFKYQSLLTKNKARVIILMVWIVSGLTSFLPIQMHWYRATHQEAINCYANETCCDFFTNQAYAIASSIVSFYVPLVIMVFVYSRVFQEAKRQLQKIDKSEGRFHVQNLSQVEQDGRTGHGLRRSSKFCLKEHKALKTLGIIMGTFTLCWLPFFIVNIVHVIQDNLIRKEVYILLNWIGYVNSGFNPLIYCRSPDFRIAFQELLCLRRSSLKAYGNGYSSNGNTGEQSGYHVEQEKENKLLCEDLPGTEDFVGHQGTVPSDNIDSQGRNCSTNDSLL
Sequence of 5-hydroxytryptamine receptor 2A (Homo sapiens) (P28223 whole entry, looked up): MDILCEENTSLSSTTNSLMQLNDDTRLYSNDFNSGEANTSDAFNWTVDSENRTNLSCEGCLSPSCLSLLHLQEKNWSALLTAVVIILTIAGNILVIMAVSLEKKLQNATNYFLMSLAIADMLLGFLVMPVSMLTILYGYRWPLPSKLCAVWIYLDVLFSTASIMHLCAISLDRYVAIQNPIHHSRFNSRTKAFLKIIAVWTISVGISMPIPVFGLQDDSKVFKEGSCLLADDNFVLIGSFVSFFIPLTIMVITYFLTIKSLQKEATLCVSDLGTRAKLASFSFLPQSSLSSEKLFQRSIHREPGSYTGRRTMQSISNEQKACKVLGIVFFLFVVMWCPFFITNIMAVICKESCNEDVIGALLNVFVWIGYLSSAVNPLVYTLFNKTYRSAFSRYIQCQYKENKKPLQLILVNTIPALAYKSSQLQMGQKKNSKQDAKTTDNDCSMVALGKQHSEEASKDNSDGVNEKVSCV

C=C(C)[C@@H]1CC=C(C=O)CC1
inactive: [1] | [2] | [3] | [4] | [5] | [6] | [7] | [8] | [9] | [10] | [11] | [12] | [13] | [14] | [15] | [16] | [17] | [18] | [19] | [20]

Nc1cnn(-c2ccccc2)c(=O)c1Cl
inactive: [1] | [2] | [3] | [4] | [5] | [6] | [7] | [8] | [9] | [10] | [11] | [12] | [13] | [14] | [15] | [16] | [17] | [18] | [20]

Nc1c(Oc2ccccc2)cc(O)c2c1C(=O)c1ccccc1C2=O
inactive: [1] | [2] | [3] | [4] | [5] | [6] | [7] | [8] | [9] | [10] | [11] | [12] | [13] | [14] | [15] | [16] | [17] | [18] | [19] | [20]

CCc1cc(C)cc(CC)c1-c1c(OC(=O)C(C)(C)C)n2n(c1=O)CCOCC2
inactive: [1] | [2] | [3] | [4] | [5] | [6] | [7] | [8] | [9] | [10] | [11] | [12] | [13] | [14] | [15] | [16] | [17] | [18] | [19] | [20]

CC(C)N1C(=O)c2ccccc2NS1(=O)=O
inactive: [1] | [2] | [3] | [4] | [5] | [6] | [7] | [8] | [9] | [10] | [11] | [12] | [13] | [14] | [15] | [16] | [17] | [18] | [19] | [20]

Cc1ccc2ccccc2c1
inactive: [1] | [2] | [3] | [4] | [5] | [6] | [7] | [8] | [9] | [10] | [11] | [12] | [13] | [14] | [15] | [16] | [17] | [18] | [19] | [20]

CCC1(CC)C(=O)C=CNC1=O
inactive: [1] | [2] | [3] | [4] | [5] | [6] | [7] | [8] | [9] | [10] | [11] | [12] | [13] | [14] | [15] | [16] | [17] | [18] | [19] | [20]

NC1(c2ccccc2)CCCCC1
inactive: [1] | [2] | [3] | [4] | [5] | [6] | [7] | [8] | [9] | [10] | [11] | [12] | [13] | [14] | [15] | [16] | [17] | [18] | [20]

Source: PubChem BioAssay (Tox21)
